Assay outcomes deposited in PubChem BioAssay by National Center for Advancing Translational Sciences (NCATS).
This is a sample that favours compounds with a hit; in the whole collection about 19% have one here.
HT1080-NT tox – kills 2HG-producing HT-1080-NT fibrosarcoma cells; HT-1080-NT fibrosarcoma viability, CellTiter-Glo ATP luminescence, 48 h; Potency, µM (doses to about 46.1 µM), for inactives: at the top dose activity, negative = less viability, most hits filed as cytotoxic; actives 1.6% (n = 360,000); AID 686970;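 also: NT is the 2HG producing partner of a matched IDH1 knockdown line; potency is read from the fitted curve at half-maximal effect; 0% = DMSO-treated cells and -100% = media-only wells without cells; nearly all actives have a fitted effect of over 55% in size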
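HT-1080-NT; 750 cells/well; 5% FBS RPMI; 48 h compound, 37 degrees C; CellTiter-Glo luminescence; curve fitting and curve-class assignment.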
TDP1 cell CPT – growth inhibition of DT40 Tdp1-/-;hTDP1 cells with camptothecin (screen for TDP1 inhibitors). actives 12% (n = 420,000). chicken DT40 Tdp1-/-;hTDP1 cells + 20 nM CPT, ATP luminescence, 48 h. AID 686979. Potency, µM (doses to about 46.2 µM), for inactives: at the top dose activity change, negative = growth inhibition, hits mostly inhibitors; also: potency is read from the fitted curve at half-maximal effect; nearly all actives have a fitted effect of over 55% in size
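Cell growth measured by CellTiter-Glo luminescence after a minimum 48 h, 37 C compound exposure with 20 nM CPT in Tdp1-knockout DT40 cells stably expressing hTDP1, seeded 400/well; qHTS titration format.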
TDP1 cell noCPT – qHTS for Inhibitors of human tyrosyl-DNA phosphodiesterase 1 (TDP1): qHTS in cells in absence of CPT. Potency, µM (doses to about 46.2 µM), for inactives: at the highest dose activity change, negative = growth inhibition, hits mostly inhibitors. actives 15% (n = 420,000). DT40 Tdp1-/- hTDP1 cells, no CPT, ATP luminescence, 48 h. AID 686978, 2013; also: potency is read from the fitted curve at half-maximal effect; nearly all actives have a fitted effect of over 55% in size
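Growth of hTDP1-complemented DT40 Tdp1-knockout cells is measured by ATP luminescence after at least 48 hr compound exposure at 37 °C, with DMSO substituting for the 20 nM CPT used in the parallel screen.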
HT1080 IDH1KD tx – toxicity to HT-1080 IDH1 knockdown cells (counter line) | HT-1080 IDH1 knockdown viability, ATP luminescence, 48 h | Potency, µM (highest dose often 46.1 µM), for the others: at the top dose activity, negative = toxicity, usual class: cytotoxic | actives 2% (n = 360,000) | AID 686971;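 also: potency is read from the fitted curve at half-maximal effect; 0% = DMSO wells and -100% = cell-free medium wells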
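HT-1080-IDH1KD cells (IDH1 knocked down), 750/well in RPMI with 5% FBS, treated with compound 48 h at 37 degrees C. Viability by CellTiter-Glo luminescence, normalised to DMSO and no-cell wells; concentration-response curves classed.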
ELG1 DNA repair – inhibitors of ELG1-dependent DNA repair in HEK293T cells; AID 504467; actives 2.3% (n = 330,000); HEK293T ELG1-luciferase reporter, luminescence, 16 h; DNA damage induced by 5-fluorouridine; Potency, µM (titrated, usually from 46.1 µM), inactives show at the top dose activity change, negative = inhibition, hits mostly inhibitors; also: potency is read from the fitted curve at half-maximal effect; nearly all actives have a fitted effect of over 55% in size
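Quantitative HTS, concentration-response format. 2,000 cells/well co-treated with 5-fluorouridine and compound, 16 hr in 5% CO2 at 37 °C; ONE-Glo luminescence read after 30 min.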
IL-1B inflam inh – inflammasome signaling inhibition, IL-1 beta readout. THP-1 LPS/ATP IL-1B secretion, AlphaLISA, 16 h; active compounds read low. activity change, % at 57.5 µM. actives 4.7% (n = 360,000). AID 743279; in the data active = activity change below about -50%; inconclusive = mostly about -30% to -49%
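Secreted IL-1B measured by AlphaLISA bead assay after 16 h compound exposure of THP-1 cells; compounds (final up to 57.5 uM) added 1 h before LPS (250 ng/mL) and ATP (1.25 mM) stimulation; lower signal means less secretion.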
The depositor's hits bear a star; u = inconclusive; x = no result shown; [ ] = another dose, or the depositor's remark. Unless noted, calls follow the shape of the dose curve; as a rule, active = well fitted curve in the direction sought with a large enough effect; inconclusive = small, poorly fitted or top-dose-only effect, or another doubt; inactive = no such curve, though single readings can be large; an effect the other way counts as inactive or inconclusive. Unless noted, % is scaled to controls: 0 for no effect and ±100 for the full control effect.

SMILES	HT1080-NT tox	TDP1 cell CPT	TDP1 cell noCPT	HT1080 IDH1KD tx	ELG1 DNA repair	IL-1B inflam inh
Cc1c(C(=O)N2CCOCC2)sc(NC(=O)c2ccc([N+](=O)[O-])cc2)c1C#N	7%	u	u	15%	u	44
Cc1cccc(N2CCN(c3ncnc4onc(C)c34)CC2C)c1 (stereo not drawn)	x	4.6µM*	2.3µM*	x	x	x
COc1ccc(NC(=O)C2CCN(S(=O)(=O)c3c(C)noc3/C=C/c3cccs3)CC2)cc1	x	-27%	u	x	x	x
Cc1cccc(C)c1C(O)c1ncc(-c2ccccc2Cl)[nH]1 (stereo not drawn)	-3%	-25%	-10%	-9%	x	-9
COc1ccc(-c2cc(NCc3ccccn3)n3ncnc3n2)cc1	-15%	u	u	-12%	-17%	0
Cc1cc(NC(=O)CSc2c3c(nc4ccccc24)CCC3)no1	-22%	u	u	u	-8%	-7
Cc1cc(C)cc(-n2c(SCC(=O)N3CCCC3)nc3c([nH]c4ccccc43)c2=O)c1	x	-7%	5%	x	x	x
O=C(Nc1ccc(NC(=O)C23CC4CC(CC(C4)C2)C3)cc1)c1cc(F)c(F)cc1Cl	11%	u	13µM*	21%	9%	3
CN(C)c1ccc(P(=O)(COc2ccc([N+](=O)[O-])cc2)c2ccc(N(C)C)cc2)cc1	u	u	21µM*	u	u	-11
Cn1c2nc3ccccc3c-2nc2ccccc21	1%	18µM*	8.2µM*	9%	x	-3
CCOc1cc(CNC(=O)CCCn2c(=O)c3cccn3c3cccnc32)cc(OCC)c1OCC	-1%	u	23µM*	-3%	16µM*	-16
N#Cc1c(-n2ncnc2-c2ccccc2Cl)sc2c1CCCCC2	x	-3%	-27%	x	x	x
O=C(c1ccc(Cl)cc1)C(CN1CCCCC1)c1ccccc1 (stereo not drawn)	5.8µM*	1.6µM*	2.1µM*	2.6µM*	u	-103*
CCn1c(SCC(=O)c2ccccc2)nnc1-c1ccoc1C	0%	-3%	-15%	-3%	15%	-8
CCc1sc(Nc2ccc(Cl)cc2)nc1-c1cc2cccc(OC)c2oc1=O	x	u	21µM*	x	x	x
CCCCNC(=NCc1cccc(C(F)(F)F)c1)Nc1ccccc1	u	13µM*	10µM*	23µM*	-6%	-83*
OC[C@@H]1CN(Cc2cccc(C(F)(F)F)c2)C[C@H](n2cnc3c(NC4CC4)ncnc32)O1	2%	u	u	19%	x	7
CO[C@H]1[C@H](NC(=O)c2ccco2)c2ccccc2C12CCN(Cc1cc(Cl)ccc1O)CC2	x	-1%[9.04 µM]	23µM*	x	x	x
Cc1ccccc1NC(=O)CSc1nccn1Cc1ccco1	-1%	-16%	-28%	-2%	x	-17
Cc1cc(CC(=O)O)c2oc(-c3ccoc3)cc(=O)c2c1	-4%	10%	0%	-2%	x	-15
Cc1ccnc(NS(=O)(=O)c2ccc(NC(=O)CC(C)c3ccccc3)cc2)n1 (stereo not drawn)	8%	1%	11%	5%	-9%	30
CCN(CC)CCCn1c2c(c(SCC(=O)Nc3nc4ccccc4s3)nc1=O)CCC2	-19%	-85%	u	-9%	0%	-51*
CCC(c1nnnn1C(C)(C)CC)N(CCCN1CCOCC1)Cc1cc2cccc(C)c2[nH]c1=O (stereo not drawn)	6%	14µM*	u	3%	0%	18
COc1ccccc1CNCC(O)(c1ccc(F)cc1)c1ccc(F)cc1	-17%	18µM*	13µM*	-12%	-6%	-26
